# In all, about 69,000 compounds went through this assay and about 8,600 (12%) showed an effect of 50% or more. Only a selection was taken, and strong results are over-represented in it overall.
# Tested on: Plasmodium berghei
# Assay: Screen against P. berghei liver stage (PbLuc), transformed with Luciferase, at 10uM
# Format: functional, HepG2
# Conditions: tested at 10 uM
row,SMILES,INHIBITION
1,CC(C)CN1CCN(C)C2(CCN(c3nccs3)CC2)C1=O,45.2%
2,CN1CC(=O)N(c2cccc(F)c2)CC12CCN(S(=O)(=O)C1CC1)C2 (stereo not given),5.44%
3,CCn1nc(C)c2nnn(CC(=O)Nc3ccc(C)c(C)c3)c(=O)c21,11%
4,CCOC(=O)N(C)CC(=O)NCCc1coc(-c2ccc(C)cc2)n1,11.4%
5,Cc1nc(CN2CCN(C(=O)c3scnc3C)CC2)cs1,-17.1%
6,CCn1cc(CN(C)S(=O)(=O)c2cnn(C)c2)cn1,7.66%
7,Cc1cnn(C2CN(Cc3nc(-c4ccco4)no3)C2)c1,-0.847%
8,Cc1noc(C)c1CNCC1CNc2ccnn2C1 (stereo not given),39.3%
9,CC(C)CCn1c(=O)n(CCn2cccc2)c2cc(C(=O)O)cnc21,36.7%
10,CN(C)c1ccc(C(=O)N2CCCC2c2noc(C3CC3)n2)nn1 (stereo not given),3.263%
11,CCOCC1CN(c2ccc(C)nn2)Cc2nn(CC)cc21 (stereo not given),63.5%
12,O=C(Cc1cccs1)N1CCCC(CNS(=O)(=O)Cc2ccccc2)C1 (stereo not given),73.6%
13,Fc1ccc(CNCc2nnc3n2CC(C(F)(F)F)CC3)c(F)c1 (stereo not given),63%
14,CCN1C(=O)CCC12CCN(S(=O)(=O)c1ccccc1)CC2,-2.35%
15,COc1cc(C)c(NC(=O)CCn2cccc2)cc1OC,-23.2%
16,COc1cc(O)ccc1CN1CCN(C2CCc3ccccc3C2)CC1 (stereo not given),37.6%
17,O=C(NC1CCCCC1)N1CCc2onc(COc3cccnc3)c2C1,40.4%
18,CCCc1nnc(N2CCC3(CC2)CC(=O)NC(=O)C3)o1,-10.2%
19,COCCN1CCC(CN(CC2CCCO2)C(=O)Cc2cccs2)CC1 (stereo not given),4.35%
20,O=C(CN1C(=O)CCC1=O)NCc1nn(C2CCCC2)c2c1CCCC2,56.3%
21,Cc1csc(CNc2cnc3c(c2)c(C)nn3C)n1,16%
22,CS(=O)(=O)NCC(=O)N[C@H]1CN(CC2CC2)C[C@@H]1c1ccccc1,65.3%

row,SMILES,INHIBITION
1,CNCCCNc1nc(C2CCCC2)nc2c1cnn2C,37.1%
2,N#Cc1cccc(OCC(=O)N(Cc2ccsc2)C2CC2)c1,54.5%
3,CN1CC(=O)N(c2cccc(F)c2)CC12CCN(CC1CCOCC1)C2 (stereo not given),-4.23%
4,N#Cc1cc2c(nc1O)CCCCC2,23.4%
5,Cc1cnn(C2CN(c3nc(-c4ccncc4)nc4c3CCC4)C2)c1,44.3%
6,c1cc(CN2CCCC2)cc(-n2ccnc2-c2ccncc2)c1,22.7%
7,Cc1noc(C2CCN(C(=O)C3CCCO3)CC2)n1 (stereo not given),35.6%
8,CC(C)Nc1nc(N2CCOCC2)nc2c1CN(CC(=O)N(C)C)CC2,20.5%
9,CCCC(NC(=O)c1cc(C)ccc1C)c1nnn[nH]1 (stereo not given),16.6%
10,CC(C)c1cc(N(C)Cc2cc(C3CC3)on2)n2nccc2n1,32.5%
11,O=C(c1cnoc1)N1CCC[C@]2(C[C@@H](OCc3ccccn3)CO2)C1,8.47%
12,COC(=O)CNC(=O)c1sc(-c2ccc(Cl)s2)nc1C,-58%
13,O=C(Cc1ccccn1)N1CCN(CC2CC2)c2ncccc2C1,24.5%
14,CCOCc1cnc2n1CCN(Cc1scnc1C)C2C (stereo not given),20.1%
15,C=Cc1ccc(C(=O)N2CCCC(Nc3ccc(F)c(F)c3)C2)cc1 (stereo not given),37.1%
16,O=S(=O)(c1ccccc1Br)N1CCC2(CC1)OCCS2,0.325%
17,Cc1cc(NC(=O)N2CCC[C@@H]2CO)nn1-c1ccccc1Cl,30.8%
18,Cn1c(CN2CCCC(N3CCCCCC3)C2)cc(=O)n(C)c1=O (stereo not given),-10.9%
19,Cn1cncc1-c1nnc([C@H]2CCN(Cc3ccc(CO)o3)C2)o1,-18.2%
20,O=C(Nc1ccc(Cl)cc1)c1nn(C2CCS(=O)(=O)C2)c2c1CCCC2 (stereo not given),26.7%
21,O=C(NC1CC1)[C@H]1CN(Cc2ccc3c(c2)OCO3)C[C@H]2OCC[C@@H]12,-23.3%
22,Cc1cnn(CCNCC(=O)N2CCN(c3ccccc3)CC2)c1,-3.48%

row,SMILES,INHIBITION
1,CC(C)CN(C(=O)Nc1cccnc1)C1CC1,-18.5%
2,COc1ccc(C2CNCCN2C(=O)c2nccc3ccccc23)cc1 (stereo not given),32.3%
3,CCC(Nc1cccc(Oc2ccccn2)c1)C(N)=O (stereo not given),62%
4,CC(C)C(=O)N1CCC(n2nc(-c3ccco3)ccc2=O)CC1,61.7%
5,Cc1nnc(N2CC[C@@H](OCC3CC3)[C@@H](Cc3ccccc3)C2)s1,92.5%
6,COc1ccc(C2=Nn3c(CCCN)nnc3-c3ccccc3C2)cc1,18.4%
7,CN(C)c1ccc(CNC(=O)Nc2ccc(S(C)(=O)=O)nc2)cc1,-24.75%
8,NC(=O)CNC(=O)c1ccc(CNCc2ccc(Cl)cc2Cl)cc1,48.9%
9,CCN(Cc1cccnc1)CC1CCCO1 (stereo not given),-0.113%
10,Cc1cccc(CN2CCN(C(=O)c3cccnc3O)CC2)c1,11.2%
11,COCCn1cnc2ccc(NC(=O)c3c(C)noc3C)cc2c1=O,35.7%
12,COc1cc(N2C[C@@H]3COC[C@]3(COc3cccnc3)C2)ncn1,42.1%
13,COc1ccc(C)cc1CC(=O)NS(=O)(=O)c1ccc(C(N)=O)cc1,-2.19%
14,CN1CCN(Cc2cccnc2)C2(CCN(Cc3ccccn3)C2)C1=O (stereo not given),-16%
15,O=C(CCC1CCCC1)NCCn1nc(C2CCNC2)c2nccnc21 (stereo not given),67.1%
16,Cc1cccc(NC(=O)[C@@H]2CCCN2CC(=O)N2CCCCCC2)n1,-3.83%
17,O=C(Nc1cnccn1)[C@H]1CC[C@@H]2[C@@H](CCN2Cc2ccccn2)O1,-5.08%
18,COc1cc(CNc2cnn(CCN3CCOCC3)c2)cc(OC)c1,1.74%
19,O=C1NCCN1C1CCN(CCOc2ccccc2F)CC1,63.85%
20,Cc1ccc(C(=O)Nc2cc(C(N)=O)ccc2N2CCCCC2)cc1F,69.3%
21,CCS(=O)(=O)N1CCC2(CC1)CC1(CCN(CCOC)CC1)C(=O)N2C,40.8%
22,COCCNc1cc(C2CCCNC2)ccn1 (stereo not given),-14.775%

row,SMILES,INHIBITION
1,CC(C)(C)c1ccc(OCC(N)=O)c(CN2C[C@H]3CC(O)C[C@H]3C2)c1 (stereo not given in full),25.8%
2,Cc1nc2[nH]cc(C(=O)N3CCCCC3c3ccc(F)cc3)c(=O)n2n1 (stereo not given),57.1%
3,CC(=O)N1CCC(c2cncc(N3CCCCCC3)n2)CC1,17.4%
4,CN1CC[C@@H]2[C@@H](CO[C@H]2CNC(=O)c2nccn2C)C1,-17.7%
5,CN(Cc1ccc2c(c1)OCO2)C(=O)c1ccc(=O)n(C)c1,42.7%
6,CN(C)c1cccc(CNC(=O)Nc2ccc3[nH]nnc3c2)n1,-4.13%
7,CC1c2ncc(Cn3cncn3)n2CCN1C(=O)c1ccsc1 (stereo not given),52%
8,Cc1nc(NCc2ccco2)nc2c1COCC21CCNC1 (stereo not given),55.5%
9,Cc1csc(CN2CC[C@H]3C[C@@H](c4nnc(C)[nH]4)O[C@@H]3C2)n1,72.3%
10,Cc1cc(C(=O)NCCN2CCCc3ccccc32)[nH]n1,48.8%
11,CCC(C(=O)NCC1CCN(c2ccncc2)CC1)N(C)C (stereo not given),34.9%
12,COc1ccccc1CN(CC1CCCO1)C(=O)c1cc(C)n[nH]1 (stereo not given),-11.3%
13,c1cc(N2CCCC2c2cnccn2)ncn1 (stereo not given),-3.31%
14,Cc1ccc(CCN[C@@H]2c3ccccc3C3(CCNCC3)[C@H]2O)s1,54.4%
15,CNS(=O)(=O)CCCN1CCN(C(C#N)c2ccccc2)CC1 (stereo not given),47.3%
16,Cc1cc(CC(=O)NC2CCCN(c3ccccc3F)C2=O)n[nH]1 (stereo not given),13.6%
17,CNc1nc(CNC(=O)Nc2ccccc2SC)cs1,6.14%
18,Cc1noc(C(C)C)c1C(=O)NCC1CCCN1Cc1ccccc1 (stereo not given),24.1%
19,CCc1cc(=O)n(CC(=O)N2CCC(C)CC2)c(-c2cccc(F)c2)n1,17.6%
20,CCn1nc(C)c2c1cnn2CCNS(=O)(=O)Cc1ccccc1,47.4%
21,CCc1nccn1-c1cncc(C2CCCN2Cc2ccc(F)cc2)n1 (stereo not given),31.1%
22,Cn1cnnc1SCC(=O)NC1CC(=O)N(CCc2cccc(Cl)c2)C1 (stereo not given),6.29%

row,SMILES,INHIBITION
1,CCC(Nc1cccc(Oc2ccc(C#N)cc2)c1)C(N)=O (stereo not given),29.6%
2,CC(C)c1nnc2n1CC(CNCc1ccsc1)CC2 (stereo not given),5.85%
3,CCOc1ccccc1C(=O)NCCc1ccoc1,32.4%
4,Cc1ccc2cc(C3(O)CCN(C(=O)CN4CCCC4)CC3)ccc2n1,-9.67%
5,Cc1nc(CN2CCCN(C(=O)c3cnccn3)CC2)cs1,-16.4%
6,O=C(Cc1cccc(O)c1)NCCCNC(=O)c1cccc(F)c1,8.64%
7,Cc1cn2c(n1)C(CNCc1cccc3c1OCO3)CCC2 (stereo not given),62%
8,CN(C)CCNC(=O)CCC1CCN(C(=O)c2ccc(O)cn2)CC1,26.8%
9,COc1ccccc1C(=O)NC(C)CC(=O)O (stereo not given),51.3%
10,Cc1ccc(CN2CC[C@@H]3[C@@H](CO[C@H]3CN3CCN(C)CC3)C2)cc1,23.3%
11,CCN1C(=O)CC(c2ccccc2)C12CCN(CC1CCOCC1)CC2 (stereo not given),43.2%
12,CCOC(=O)CNc1nc(C(C)(C)C)nc2c1cnn2C,51.3%
13,CC(NC(=O)N(C)Cc1ccncc1)c1nncn1C (stereo not given),13.7%
14,CCN(CC)C(=O)c1ccc(-c2ccsc2)nc1C,-6.53%
15,O=C1NCCCCC1SCc1coc(-c2ccccc2)n1 (stereo not given),35.5%
16,Cc1cnc(N2CC3(CCN(S(=O)(=O)C4CC4)C3)C2)nc1,40.3%
17,O=S(=O)(c1ccccc1N1CC(n2cccn2)C1)C(F)(F)F,43.5%
18,O=C(Cn1ccc2ccc(F)cc21)NC[C@@H]1CCCN2CCCC[C@H]12,58.3%
19,CC(C)(C)c1nc(CN2CCCC(c3noc(C4CC4)n3)C2)no1 (stereo not given),-41.1%
20,O=C(CCN1CCOCC1)NC1CCCN(CC2CCCCC2)C1 (stereo not given),1.37%
21,c1cc(C2CN(C3CCCC3)C2)n[nH]1,7.4%
22,O=C(NC[C@H]1OC[C@@H](NC2CCOCC2)[C@@H]1O)Nc1ccccc1,51%
